# Screening data as filed in PubChem BioAssay.
# M1 ag parental: M1 agonist counterscreen hit in parental CHO-K1 cells | Fluo-8 calcium fluorescence; scaled to maximal ATP response, vehicle zero | activation, % at 3 µM | 360,000 compounds, 0.48% hits | AID 602248; in the data active = activation above about 15%;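 note: untransfected CHO-K1 host cells lacking M1 receptor as counterscreen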
# M1 antag: blocks human M1 muscarinic receptor. P11229. CHO-K1 hM1, Fluo-8 calcium fluorescence, ACh EC80 antagonist. inhibition, % at 3 µM. 360,000 compounds, 1.3% hits. AID 588852;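 active = percent inhibition above its own plate's cutoff, namely the mean of that plate's compound wells plus 3 SD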;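 note: peak over basal fluorescence ratio during 140 s after agonist addition; 0% = ACh EC80 plus DMSO and 100% = DMSO alone without agonist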
# Target sequence (P11229 whole entry, looked up): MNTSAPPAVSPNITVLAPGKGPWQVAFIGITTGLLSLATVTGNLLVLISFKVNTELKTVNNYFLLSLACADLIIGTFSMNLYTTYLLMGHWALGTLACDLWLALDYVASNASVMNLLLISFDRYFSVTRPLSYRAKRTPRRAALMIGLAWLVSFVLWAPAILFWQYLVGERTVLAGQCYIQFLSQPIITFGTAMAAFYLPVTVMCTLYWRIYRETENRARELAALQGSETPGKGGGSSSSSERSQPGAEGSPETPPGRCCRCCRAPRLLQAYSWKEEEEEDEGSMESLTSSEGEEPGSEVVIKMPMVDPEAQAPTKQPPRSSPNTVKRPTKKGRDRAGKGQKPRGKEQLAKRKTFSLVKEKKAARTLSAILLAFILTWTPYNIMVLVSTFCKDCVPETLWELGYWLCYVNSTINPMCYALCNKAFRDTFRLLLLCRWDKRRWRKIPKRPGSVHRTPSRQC
# CHRM1 PAM: potentiates human M1 receptor response to acetylcholine; activation, % at 3 µM; 360,000 compounds, 0.088% hits; CHO-K1 hM1, Fluo-8 calcium fluorescence, ACh EC20; 0% = ACh EC20, 100% = maximal ACh; AID 588819; P11229; in the data active = activation above about 19%, passing the limit was not always enough
# M1 PAM parental: counter-screen for M1 PAMs: effect in parental CHO-K1 cells. 360,000 compounds, 0.02% hits. AID 602247. activation, % at 3 µM. ATP EC20, Fluo-8 calcium fluorescence; 0% at ATP EC20, 100% at ATP max;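 active = activation above the run cutoff, the mean activation of all test compounds plus 3 SD, cut at about 40% in these data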;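 note: peak over basal fluorescence ratio in a 140 s read after ATP addition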
# CHO-K1 Ca antag: M1 antagonist counterscreen hit in parental CHO-K1 cells; ATP-induced calcium, Fluo-8 fluorescence; inhibition, % at 3 µM; 360,000 compounds, 0.6% hits;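 active = inhibition above a per-plate cutoff, the plate's mean sample inhibition plus 3 SD, cut at about 24% in these data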;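 note: 0% = DMSO plus EC80 ATP and 100% = DMSO alone without ATP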
# M1 ag: agonists of human M1 muscarinic receptor; P11229; CHO-K1 hM1, Fluo-8 calcium fluorescence, agonist mode; 0% DMSO, 100% acetylcholine EC100; activation, % at 3 µM; 360,000 compounds, 0.33% hits; AID 588814;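 active = activation above the run's mean compound activation plus 3 SD, cut at about 16% in these data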;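 note: peak over basal fluorescence ratio within a 140 s kinetic read after compound addition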
# * hit, by the source's call. Compounds with a hit are over-represented: about 2.4% of the library has one in this group of screens.
SMILES,M1 ag parental,M1 antag,CHRM1 PAM,M1 PAM parental,CHO-K1 Ca antag,M1 ag
S=C(Nc1ccccc1)N1CCN(c2ccccc2)CC1,1.6,5.1,-8.2,-12.3,0.0,2.1
CCOc1ccc(Cl)cc1CNCCCSc1ncccn1,18.9*,-6.6,1.7,13.0,10.2,-4.3
Cc1cc(C(C)(C)C)ccc1OCCOCCN1CCCC1,1.2,32.7*,-24.7,-1.1,0.1,-9.2
COc1ccc(C2CC(c3ccccc3)=NN2C(=O)COC(=O)c2nc3nc(C)cc(C)n3n2)cc1 (stereo not drawn),2.3,-5.4,4.3,12.1,-13.7,-3.6
O=C(OCC(=O)N1CCc2ccccc21)c1ccccn1,-0.1,1.5,1.1,9.3,-16.9,-1.1
COc1cccc(-c2cc(NC=O)c3ncc(-c4ccc(F)c(Cl)c4)n3c2)c1,0.3,-8.9,2.5,5.6,-9.9,0.5
COC(=O)c1sccc1S(=O)(=O)Nc1ccc(C(O)(C(F)(F)F)C(F)(F)F)cc1,60.6*,38.7*,-32.5,3.3,8.4,66.4*
O=C(COC(=O)c1cc([N+](=O)[O-])ccc1NCCO)Nc1cccc(S(=O)(=O)N2CCCC2)c1,0.3,39.7*,-18.9,2.2,8.9,-7.4
CN(C)c1cc[n+](CC(=O)N2c3ccccc3Sc3ccccc32)cc1,1.4,99.7*,-25.2,-5.5,-19.2,-7.6
C=C1SC(Nc2c(C)cc(C)cc2C)=NC12CCCCC2,1.1,68.3*,-25.2,-7.9,-4.3,-7.4
Cc1ccc(S(=O)(=O)CCC(=O)OCC(=O)N(C)CC(=O)Nc2ccc(F)cc2)cc1,0.2,20.0*,-11.3,-3.5,-1.1,-3.2
CCOc1ccc(CCNC(=O)COC(=O)c2cccc(S(=O)(=O)N(C)C)c2)cc1OCC,0.8,-15.2,9.4,14.8,44.4*,-3.5
Cc1cc(N2CCN(c3ccccn3)CC2)n2nc(C)nc2n1,-0.1,-2.5,5.7,-3.7,11.8,-1.5
CC(C)N1CCN(C(=O)c2ccc(OC3CCN(CCc4ccccc4)CC3)cc2)CC1,0.0,42.8*,-20.0,6.5,-0.2,-6.2
COc1ccc(CNc2nc(SCC(=O)NCc3ccco3)nc3ccccc23)cc1,15.9*,-8.9,-2.6,15.0,-3.4,-7.5
O=C(OCC(=O)N(Cc1ccccc1)Cc1ccccc1)c1ccccc1NCCO,6.2,20.8*,-7.9,-4.3,9.5,0.5
c1ccc(C2[C@H]3CN(CC4CCCCC4)[C@H](c4ccccc4)C34CC2(c2cccnc2)C4)cc1 (stereo partly drawn),0.2,74.3*,-37.1,-3.5,-1.6,-12.9
Cc1ccc(CC(=O)N2CCN(c3cccc(C(F)(F)F)c3)CC2)cc1,7.3,32.0*,-9.7,4.1,15.3,2.2
COc1ccccc1N1CCN(C(=O)C2CCC(CNS(=O)(=O)c3ccc(NC(C)=O)cc3)CC2)CC1 (stereo not drawn),0.2,4.4,-1.5,-1.6,-6.7,-3.8
CC12CCC(=O)N1C(C(=O)NNC(=O)c1ccccc1)CS2 (stereo not drawn),0.9,-0.1,1.2,3.8,-2.2,-1.8
C=CCn1c(C)c(C(C)=O)c(N2CCN(C(c3ccccc3)c3ccccc3)CC2)nc1=S,3.5,35.3*,-15.2,11.0,-9.4,-2.9
CC(=O)Nc1cccc(-c2ccnc3c2CC(C)(C(=O)Nc2ccc(Cl)c(C(F)(F)F)c2)O3)c1 (stereo not drawn),0.4,14.3,-2.7,11.8,0.2,-1.3
CCN(CC)S(=O)(=O)c1cccc(-c2nnc(SCCOc3ccc(Cl)cc3)o2)c1,0.2,-19.6,2.2,17.9,-8.0,-1.6
CCOC(=O)c1c(-c2ccccc2)csc1NC(=O)/C(C#N)=C/c1ccc(O)c(OC)c1,12.8,29.4,3.6,10.1,20.9,16.7*
COc1ccc(OC)c(NC(=O)C2(C)CCN2C(=O)C2(c3ccc(Cl)cc3)CCC2)c1 (stereo not drawn),0.5,13.8,-14.9,13.4,-11.2,-7.3
COc1ccc(NC(=O)CCNC(=O)C2CCN(S(=O)(=O)c3ccc(OC)cc3)CC2)cc1,0.6,-5.0,6.7,1.2,-4.9,-0.9
COc1ccc(OC)c(C(=O)c2coc3ccc(O)c(CN(C)C)c23)c1,1.1,-6.0,7.8,13.7,-8.5,-7.2
S=C(Nc1cccc2ccccc12)NC1CCCCC1,-0.1,-7.4,2.4,6.0,-2.4,-10.4
COc1ccccc1CNc1nc2cc(-c3ccsc3)sc2c(=O)n1C,-0.1,5.8,-3.1,-10.3,0.7,-2.1
CCC1CCCCN1CCNS(=O)(=O)c1ccc2c(c1)oc(=O)n2C (stereo not drawn),0.2,50.4*,-27.2,3.5,4.9,-12.8
